Compound activity (PubChem BioAssay)
DT40 TDP1 no CPT = qHTS for Inhibitors of human tyrosyl-DNA phosphodiesterase 1 (TDP1): qHTS in cells in absence of CPT. DT40 Tdp1-/- hTDP1 cells, no CPT, ATP luminescence, 48 h. Potency, µM (top dose mostly 46.2 µM), for inactives: top-dose activity change, negative = growth inhibition, hits mostly inhibitors. 420,000 tested, 15% active. AID 686978, 2013; note: potency is the fitted concentration of half-maximal effect; % is set by controls: 0 for no effect and ±100 for the full control effect; nearly all actives have a fitted effect of over 55% in size
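Seeded 400 DT40-hTDP1 cells/well (vehicle DMSO, no 20 nM CPT); pinned compounds; ≥48 hr at 37 °C; CellTiter-Glo luminescence as viability measure.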
TDP1 cell CPT = qHTS for Inhibitors of human tyrosyl-DNA phosphodiesterase 1 (TDP1): qHTS in cells in presence of CPT; chicken DT40 Tdp1-/-;hTDP1 cells + 20 nM CPT, ATP luminescence, 48 h; Potency, µM (top dose mostly 46.2 µM), for inactives: at the top dose activity change, negative = growth inhibition, usual class: inhibitors; 420,000 tested, 12% active; AID 686979, 2013; note: potency is the fitted concentration of half-maximal effect; % is set by controls: 0 for no effect and ±100 for the full control effect; nearly all actives have a fitted effect of over 55% in size
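Chicken DT40 Tdp1-/- cells complemented with human TDP1, 400 cells/well, exposed to compounds plus 20 nM camptothecin for at least 48 h at 37 C; viability read as ATP content by CellTiter-Glo luminescence.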
DRD3 antagonist = qHTS of D3 Dopamine Receptor Antagonist: qHTS | D3R cells, DiscoveRx beta-arrestin luminescence, antagonist mode; hits give low values | D(3) dopamine receptor (Homo sapiens), P35462 | 360,000 tested, 2.5% active | max response, negative = inhibition, %; in the data active = max response below about -50%; inconclusive = no clear call, values can overlap the other calls; note: % is set by controls: 0 for no effect and ±100 for the full control effect
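Cells plated overnight at 1500 cells/well, then exposed to library compounds with dopamine controls for 90 minutes at 37 degrees C. DiscoveRx reagent added for 30–60 minutes at room temperature; luminescence read, quantitative HTS format.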
D3 ag = qHTS of D3 Dopamine Receptor Agonist: qHTS; 410,000 tested, 0.58% active; max activation, %; AID 652048, 2013; D(3) dopamine receptor (Homo sapiens), P35462; D3R DiscoveRx beta-arrestin cells, luminescence, 90 min; in the data active = max activation above about 30%; note: 0% is about no effect
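Agonist-mode cell screen: cells plated at 1500/well and incubated overnight at 37 °C, then exposed to library compounds for 90 min at 37 °C. Detection reagent was added for 30–60 min at room temperature, and luminescence was read.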
ClpP mod = qHTS Assay for Activators of ClpP; 340,000 tested, 1.9% active; Potency, µM (titrated, usually from 57.5 µM), for inactives: at the top dose activity change, negative = active; AID 651965, 2013; ATP-dependent Clp protease proteolytic subunit (Bacillus subtilis (strain 168)), P80244; purified B. subtilis ClpP, FRET peptide cleavage, 20 min; active = well fitted falling curve with a large enough effect; inconclusive = small, poorly fitted or top-dose-only effect; inactive = no such curve, though single readings can be large or run the other way; note: potency is the fitted concentration of half-maximal effect; the source files actives as falling curves though it sought activators and does not explain the sign; nearly all actives have a fitted effect of over 65% in size
Target sequence (P80244 whole entry, looked up): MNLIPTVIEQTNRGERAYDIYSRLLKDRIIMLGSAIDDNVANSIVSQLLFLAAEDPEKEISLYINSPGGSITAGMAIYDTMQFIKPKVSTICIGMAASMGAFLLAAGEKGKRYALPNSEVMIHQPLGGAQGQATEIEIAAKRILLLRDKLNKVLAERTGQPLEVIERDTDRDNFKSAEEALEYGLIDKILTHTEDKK
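ClpP 10 microg/mL final, pH 8 Tris/KCl buffer with BSA, glycerol, Tween-20; compound pinned in; FRET-FV substrate; RT 20 min; Ex320/Em430; ΔFRET vs ADEP 5.8 microM, DMSO, no enzyme.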
IL1B secr inh = qHTS for Inhibitors of Inflammasome Signaling: IL-1-beta AlphaLISA Primary Screen | 360,000 tested, 4.7% active | THP-1 LPS/ATP IL-1B secretion, AlphaLISA, 16 h; hits give low values | activity change, % at 57.5 µM; in the data active = activity change below about -50%; inconclusive = mostly about -30% to -49%; note: % is set by controls: 0 for no effect and ±100 for the full control effect
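Secreted IL-1B measured by AlphaLISA bead assay after 16 h compound exposure of THP-1 cells; compounds (final up to 57.5 uM) added 1 h before LPS (250 ng/mL) and ATP (1.25 mM) stimulation; lower signal means less secretion.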
Numbers without * were called inactive; u = inconclusive; x = not tested or not shown. A selection: hits, their analogues and other compounds. The true share with any hit is near 21%. Unless noted, calls come from the whole dose curve; as a rule, active = well fitted inhibition curve with a large enough effect; inconclusive = small, poorly fitted or top-dose-only effect; inactive = flat fitted curve, though single readings scatter.

SMILES	DT40 TDP1 no CPT	TDP1 cell CPT	DRD3 antagonist	D3 ag	ClpP mod	IL1B secr inh
COc1cccc(C(=O)c2sc(Nc3ccc(C)cc3C)c(S(=O)(=O)c3ccccc3)c2N)c1	-29.9%	-10.3%	x	7.6	-10.5%	x
COC(=O)Nc1nc2ccc(C(=O)c3ccccc3)cc2[nH]1	0.255µM*	0.36µM*	x	-21.7	x	x
COc1cc(OC)c(C2SCCS2)c(OC)c1	7.4%	6.5%	5.5	1.3	-0.6%	17.6
O=C(c1ccc(Cl)cc1Cl)N1CCC(C(=O)N2CCOCC2)CC1	2.5%	10.0%	-8.2	3.0	x	-11.5
Cc1ccc(NC(=O)C2CCN(c3nc4ccccc4[nH]3)CC2)c(C)c1	u	u	x	0.8	-0.3%	x
Cc1ccc(Cl)cc1N1CCN(C(=O)Cn2ncc3c([nH]c4ccccc43)c2=O)CC1	u	u	x	2.1	-4.5%	x
CCc1ccc(-n2nc(CO)c(C(=O)NCc3ccccc3OC)n2)cc1	-2.5%	-0.8%	x	4.1	-3.7%	x
Cc1ccc(F)cc1C(=O)N1CCCCC1c1cc(C(=O)NCc2ccccc2)no1 (stereo unspecified)	u	13µM*	-18.7	-9.8	-1.0%	2.2
CCN1C(c2ccccc2)=C(c2ccccc2)S/C1=C/C=C1\SC(=S)N(C)C1=O	10.3µM*	10.3µM*	13.1	26.1	0.2%	-20.7
CC(OC(=O)CCC1CCCCC1)C(=O)Nc1ccc(S(N)(=O)=O)cc1 (stereo unspecified)	-23.1%	-3.4%	3.1	-4.6	0.3%	-3.9
CC(c1ccccc1)n1c(SCC(=O)N2CC(=O)Nc3ccccc32)nc2ccccc2c1=O (stereo unspecified)	20.6µM*	25.9µM*	-4.9	-3.4	0.4%	-2.9
O=C(NCc1cccc(C(F)(F)F)c1)c1csc(COCCO)n1	-5.9%	4.0%	39.4	9.6	-0.5%	12.5
CCOC(=O)C1CCN(c2nc3ccccc3nc2C(C#N)C(=O)OCCOC)CC1 (stereo unspecified)	u	u	5.7	10.1	1.3%	-10.0
Cc1cc(C)cc(C(=O)Nc2ccc(-c3cn4cccnc4n3)cc2)c1	9.2µM*	u	x	-4.8	3.9%	x
CC(=O)Oc1ccc2ccccc2c1C(NC(=O)Cc1ccccc1)c1ccc(Cl)cc1 (stereo unspecified)	20.6µM*	u	-9.5	-7.3	-0.3%	-18.0
Cc1ccccc1Nc1c(-c2ccc(O)cc2)nc2c(C)cccn12	u	16.4µM*	x	-3.6	3.6%	x
O=C(N/N=C/c1c(Cl)cccc1Cl)c1ccc(F)cc1	-16.6%	-10.3%	-14.6	-22.1	0.3%	23.3
CCC(=O)N1CCc2cc(Br)cc(S(=O)(=O)CCC(=O)Nc3ccccc3C)c21	-20.7%	-14.6%	x	7.2	-0.7%	x
CC(Oc1ccccc1)C(=O)Nc1nnc(C2CCCCC2)s1 (stereo unspecified)	u	u	5.2	0.3	x	0.0
CS(=O)(=O)N1CCN(C(=O)c2cc(-c3cccs3)nc3ccccc23)CC1	-19.0%	-10.0%	-20.9	1.0	11.2µM*	26.0
Cc1cc(C)c(S(=O)(=O)c2cccc(Br)c2C)c(=O)[nH]1	-13.4%	u	5.0	11.2	-3.2%	-14.4
COc1cccc(-c2cnc(C(O)c3ccc(C)cc3)[nH]2)c1 (stereo unspecified)	-17.1%	-19.9%	-18.9	-8.0	-1.6%	7.7
COCCn1c(=O)c(-c2cc(F)cc(F)c2)nc2cnc(Oc3ccccc3)nc21	u	-12.3%	x	x	x	x
O=C(CN1CCN(c2ccccn2)CC1)Nc1ccc(F)cc1F	-10.0%	-4.0%	6.2	5.5	0.9%	-12.4
COc1ccnc(CSC(N)=Nc2cccc(C(F)(F)F)c2)c1	16.4µM*	11.6µM*	-50.8*	-23.3	-20.6%	-103.6*
